For 68 compounds, INHIBITION results are on record in ChEMBL document CHEMBL4513216, “Probing the Open Global Health Chemical Diversity Library for Multistage-Active Starting Points for Next-Generation Antimalarials” (ACS Infect Dis, 2020).

The structures appear in SMILES notation. Out of some 68,000 compounds screened, about 2,700 (4%) showed an effect of 50% or more. What follows is part of a selection rich in strong results, with near analogues and random picks from the rest.

The test system of this experiment is Plasmodium berghei. Put plainly: Screen against P. berghei liver stage (PbLuc), transformed with Luciferase, at 2uM. Type of experiment: functional, HepG2. The settings on record: tested at 2 uM.
For `CCOc1ccc(CN2CCCC(c3cc4ncccc4[nH]3)C2)cc1` (stereo not drawn), the INHIBITION is recorded as -12.12%. For the compound `Cc1nc(C)n(C2CCCN(C(=O)c3ncoc3C(C)C)C2)n1` (stereo not drawn), the INHIBITION was found to be -12.27%. On to `O=C1CN(C(=O)c2cc3c(F)cc(Br)cc3[nH]2)CCN1`, for which the INHIBITION is listed as -10%.

In the case of `Cc1ccc2nc(CSCC(=O)Nc3nnc(C(C)C)s3)cc(=O)n2c1`, the INHIBITION amounted to -3.16%. `CCN1CCCC(C)(C(=O)NCc2nncn2CCc2ccccc2)C1` (stereo not drawn): the INHIBITION is listed as -4.93%. With `CCS(=O)(=O)c1ccccc1N1CCC(NC(=O)NC2CCCC2)CC1` the figure was 64.71%; with `CCOCCN1CCN(c2ccc(C#N)cn2)CC1`, 13.14%; with `c1coc(-c2nc(CN3CCn4c(nnc4C4CC4)C3)cs2)c1`, 39.65%.

`CN(C)Cc1ccccc1Cn1cncc1-c1cnn(C)c1`: the INHIBITION amounted to 55.3%.

Turning to `O=C(c1ccc(F)c(F)c1)N1C[C@H]2CNC[C@H]2C1`, the INHIBITION is listed as -9.69%. With `COC(=O)NCC(=O)NCC(C)(C)c1cccc(Br)c1`, the INHIBITION is listed as 19.07%. As for `Cn1c(CN2CCC(OCc3cccnc3)CC2)cc2ccccc21`, the INHIBITION is 29.36%. Turning to `OCCN1CCN(CC(O)c2cc(Cl)ccc2Cl)CC1` (stereo not drawn), the INHIBITION is -21.76%. Regarding `COc1ccccc1C(O)CNCc1c(C(C)C)nn(C)c1N(C)C` (stereo not drawn), the INHIBITION is 63.95%. With `COCCN(C(=O)c1nc(-c2ccco2)sc1C)C1CC1` the figure was -7.16%.

In the case of `O=S(=O)(NCC1(c2cccs2)CCOCC1)c1cccnc1`, the INHIBITION is on record as -0.59%. With `Cc1ccc(CN2CCc3ncnc(-c4cccnc4)c3CC2)o1` the figure was 18.57%.

As to `COc1cc(O)ccc1CN1CCN(C2CCc3ccccc3C2)CC1` (stereo not drawn), the INHIBITION stood at 31.9%. Turning to `Cc1cc(CNc2ccnn2C)ccc1-n1cncn1`, the INHIBITION is 14.93%. With `COCCc1noc(CN2CC(C)(c3ccccc3)CCC2=O)n1` (stereo not drawn) the figure was -12.84%; with `Cc1nc(N[C@H]2COC[C@@H]2N2CCCCC2)c2c(C)nn(C)c2n1`, -11.88%. For the compound `Cc1cnc(N2CCC3(CCN(CC4CC4)C3=O)CC2)nc1`, the INHIBITION amounted to 51.19%. In the case of `CC(C)(C)NC[C@@H]1CCC[C@@H]2CN(Cc3csnn3)C[C@@H]21`, the INHIBITION is -21.74%. With `c1cc2nccc(CC3CCCN(C4CCOCC4)CC3)c2cn1` (stereo not drawn) the figure was 24.56%. `O=C(NC1CC1)[C@@]12CCO[C@@H]1CCN(Cc1ccc3c(c1)OCO3)C2`: the INHIBITION was -14.64%. For the compound `CCN(Cc1cccc2c1OCO2)C(=O)NCc1ccccn1`, the INHIBITION is -5.39%. Regarding `CCC(CC)CNCC1(S(C)(=O)=O)CCOCC1`, the INHIBITION stood at 59.99%. With `NC(=O)CN1CCC(C(=O)NCc2nc(-c3ccc(F)cc3)cs2)CC1` the figure was 14.19%; with `CS(=O)(=O)N1CCOCC12CCN(Cc1ccc(F)cc1)CC2`, -12.74%; with `Cc1cc(-n2nnc(C(=O)O)c2-c2ccncc2)ccc1F`, -37.39%. On to `N#Cc1cnc2cc(F)cc(F)c2c1NC1CCN(CC(N)=O)CC1`, for which the INHIBITION worked out at -22.63%. With `COc1ccc(OCCCNCCn2cccn2)cc1` the figure was 31%; with `CC(C)OCCN1CCN(C(=O)c2cccc(CC#N)c2)CC1`, 5.72%; with `Fc1cccc(NCc2ncc[nH]2)c1`, 51.08%. Turning to `CN(C)c1ncccc1NC(=O)COC1CCCC1`, the INHIBITION was 35.13%. As to `N#CCCN(CC1CCOC1)Cn1ccc(-c2cccs2)n1` (stereo not drawn), the INHIBITION came to -42.48%. With `COc1ccccc1CNC(=O)CN(C)C(C)c1nccs1` (stereo not drawn) the figure was 38.91%; with `c1cnc(-c2nn3c(CN4CCCCCC4)nnc3s2)cn1`, 55.73%; with `CC1CCC(O)(CN2CCN(CCNC(=O)C3CCC3)CC2)CC1` (stereo not drawn), -81.41%.

For `O=C1COc2c(cccc2C(=O)N2CCCC2Cn2cccn2)N1` (stereo not drawn), the INHIBITION is 24.56%.

On to `CN(Cc1ccno1)C(=O)c1cccc(CC2CCNCC2)c1`, for which the INHIBITION turned out to be 38.67%.

For the compound `c1ccc(-n2cc(CNCC3CCCN3c3cccnn3)cn2)cc1` (stereo not drawn), the INHIBITION worked out at -7.13%. With `CC(C)c1cccc(-n2cc(O)c(C(=O)O)n2)c1` the figure was 50.61%; with `CN1CCC(N(C)c2ccccc2CNCc2ccco2)CC1`, 24.6%; with `CCOCC1CN(Cc2ccoc2)Cc2nn(C)cc21` (stereo not drawn), -55.93%. `CC(C)Oc1cc(N2CC[C@H](CO)[C@@H](O)C2)nc(N)n1`: the INHIBITION is listed as -1.63%. With `Cc1nc(N2CCOCC2)nc2c1CCN(C(=O)C1CCCCC1)CC2` the figure was 36.99%.

In the case of `Cc1ccc(CN2CC[C@H]3O[C@@H](C(=O)N4CCCO4)CC[C@H]32)s1`, the INHIBITION was -25.79%. Consider `c1csc(CN2Cc3nccn3CC(Cn3cncn3)C2)c1` (stereo not drawn), for which the INHIBITION worked out at 54.62%. In the case of `COc1c(C2CCCN2Cc2noc(C)n2)c(C)nn1C` (stereo not drawn), the INHIBITION is on record as 21.83%. Take `O=C(c1c[nH]cn1)N1CCCn2c(CN3CCCCC3)nnc2C1`: the INHIBITION stood at 51.26%. `COc1ccccc1-c1cc(C(=O)Nc2nc[nH]n2)[nH]n1`: the INHIBITION was 19.53%. With `OCCOc1ccc(NCc2cccc3cccnc23)cn1` the figure was 67.44%; with `CCc1cc(NCCCN(C)C2CCCC2)ncn1`, 36.22%. Turning to `CCC(=O)N1CCC2(C=C(C(=O)N(C)C)c3ccccc32)CC1`, the INHIBITION is given as -19.05%.

On to `COc1cccc(NC(=O)NCc2cnn(C)c2)c1`, for which the INHIBITION worked out at 7.33%. `Cc1cc(C(=O)N2CCC3(CC(=O)NC3=O)C2)c(-c2ccccc2)o1` (stereo not drawn): the INHIBITION worked out at 15.87%. With `CC(C)c1nccn1C1CCCN(C(=O)c2ccc3c(c2)OCO3)C1` (stereo not drawn) the figure was 4.5%; with `O=C(NC1CCCN(c2ccccc2Cl)C1)c1c[nH]nn1` (stereo not drawn), 55.18%; with `CCCN(Cc1nccn1C)C(=O)C(CC)Nc1cccc(OC)c1` (stereo not drawn), 16.82%. With `CC(C)Nc1nc2c(s1)C(=O)CN(CC1CC1)C2` the figure was -17.3%; with `CN(CCCNC(=O)N1CCCC1c1ccsc1)c1ccccn1` (stereo not drawn), 63.95%; with `O=C(C1CCOCC1)N1C[C@@H]2[C@@H](C1)OCC(=O)N2Cc1ccncc1`, -25.8%. Take `CC(C)CN1CCc2[nH]cnc2C12CCN(C(=O)c1ccnn1C)CC2`: the INHIBITION is reported as 29.19%. Turning to `CC(=O)N1CCC(Cc2ccc(-c3ccnn3C)nc2)CC1`, the INHIBITION was 35.19%. Consider `Cn1cccc1CN1CCC2(CCCN(C(=O)Cc3cccnc3)C2)C1` (stereo not drawn), for which the INHIBITION is on record as -4.92%. Regarding `COc1cccc(-c2cc(C3CCCNC3)ccn2)c1` (stereo not drawn), the INHIBITION came to 17.29%. With `CC(C)(C)OC(=O)N1CCN(C(=O)c2cnn3c2OCCC3)CC1` the figure was -14.01%.
